# Reference: ChEMBL document CHEMBL4513216, “Probing the Open Global Health Chemical Diversity Library for Multistage-Active Starting Points for Next-Generation Antimalarials” (ACS Infect Dis, 2020)
# In all, about 69,000 compounds went through this assay and about 8,600 (12%) showed an effect of 50% or more. Many of the other results were omitted from the sample, so strong results are more common in it than they were.
# System: Plasmodium berghei
# Assay: Screen against P. berghei liver stage (PbLuc), transformed with Luciferase, at 10uM
# Format: functional, HepG2
# Details: tested at 10 uM
row,SMILES,INHIBITION
1,Cc1cccc(N2CCC(N3CCCC4(CNC(=O)O4)C3)CC2)c1C (configuration not stated),63.4%
2,COCCC(=O)N1CCCCC1c1ccc(F)cc1 (configuration not stated),48%
3,CN(C)C(=O)CCS(=O)(=O)Cc1coc(-c2ccc(F)cc2)n1,-23.4%
4,CCS(=O)(=O)Nc1ccc2c(c1)C1(CCOCC1)CN2C,46.6%
5,CCn1nc(C)c(S(=O)(=O)Nc2ccccc2C(=O)OC)c1C,29.7%
6,CS(=O)(=O)c1cn[nH]c1C1CCCCN1C(=O)c1cnccn1 (configuration not stated),-21.4%
7,C[C@H]1CN(C(=O)c2ccoc2)C[C@@]12CCN(CCN(C)C)C2=O,-80%
8,CN(C)C1CC2(CCN(C(=O)C3(C#N)CC3)CC2)c2ccccc21 (configuration not stated),57.5%
9,Cc1ccc(OCCCSC2=NCCN2)cc1,39.1%
10,Cc1ccc(C(=O)N2Cc3c(CN(C)C)nn(C)c3C2)cc1C,14.6%
11,O=C(CCOc1ccccc1)N1CCC(Nc2cccnn2)CC1,50.4%
12,COCC(=O)N1CCCC(Cc2cnc(-c3c(C)n[nH]c3C)cn2)C1 (configuration not stated),-29.8%
13,C[C@@H](O)CNC(=O)CCc1nc2cccnc2[nH]1,-2.13%
14,Cn1cc(CN2C[C@H]3CCC[C@@H](CNc4ncccn4)[C@H]3C2)cn1,31.2%
15,CC(C)N1CCO[C@@H]2CN(S(=O)(=O)c3cccs3)CC[C@@H]2C1,42.4%
16,CC(C#N)CSc1ccccc1NCC(=O)NCc1ccccc1 (configuration not stated),14.2%
17,O=C(O)c1cnc(OCC2CC2)c(Br)c1,-4.56%
18,NC(=O)CN1CCC(c2cncc(-c3cccc(Cl)c3)n2)CC1,-40.6%
19,O=C(NC1CCN(C2CC2)CC1)c1cc(Cl)ccc1-n1cnnn1,62.8%
20,CCN(Cc1ccoc1)C(=O)c1ccc(C)c(S(N)(=O)=O)c1,-2.97%
21,Cn1ccc(C(=O)N2C[C@@H]3CCN(c4cccnc4)C[C@@H]3C2)n1,32.1%
22,Cc1noc(-c2cccnc2N(C)Cc2ccc([S+](C)[O-])cc2)n1 (configuration not stated),79.9%

row,SMILES,INHIBITION
1,COc1ccccc1OCCNC(=O)CN1CCN(C)CC1C (configuration not stated),16.657%
2,CC[C@@H]1N(Cc2ccsc2)CCC[C@]12CCC(=O)N2CCOC,52.4%
3,CCc1noc(CS(=O)(=O)C/C=C/c2ccccc2)n1,12.4%
4,CCc1nc(C)cn1C(=O)Nc1ccc(F)cc1,78.2%
5,Cc1noc(C)c1C1CCCN1C(=O)c1cn2ccsc2n1 (configuration not stated),12.9%
6,CCCc1cc(N2CCCC2Cn2nc(C)cc2C)n2ncnc2n1 (configuration not stated),-48.1%
7,CC(O)CN(C)S(=O)(=O)c1ccc(C#N)cc1F (configuration not stated),64.6%
8,NC(=O)N1CCCN(C2CCCCc3ccccc32)CC1 (configuration not stated),13.7%
9,Cc1cn[nH]c1C1COCCN1Cc1cscn1 (configuration not stated),25.85%
10,CC(C)COc1ccccc1CN(C)C(=O)c1cc(=O)[nH]c(=O)[nH]1,10.6%
11,CC(=O)N1CC2(CCN(c3ccc4ccccc4n3)CC2)CC1C(=O)O (configuration not stated),44%
12,O=C([C@H]1C[C@H]2OCC[C@H]2N(CCc2ccccc2)C1)N1CCCCO1,-0.569%
13,COCCN1CCN(c2ccc(CN(C)C)cn2)CC1,-14.3%
14,CCC(=O)N1CCN(C(=O)c2cn3ccsc3n2)[C@H]2CS(=O)(=O)C[C@H]21,14.9%
15,Cc1cccc(C(C)CNC(=O)N2CCOCC3(CCOCC3)C2)c1 (configuration not stated),-7.36%
16,CCCS(=O)(=O)N1CCC2(CCN(Cc3cccc(F)c3)C2=O)C1 (configuration not stated),16.8%
17,CN1CC(C(=O)NC2(c3ccc(Cl)cc3)CCOCC2)CC1=O (configuration not stated),8.31%
18,Cc1nn(C)c(N2CCOCC2)c1CNCc1ccc(CO)c(F)c1,-35.7%
19,CN1CCN(C(=O)c2[nH]nnc2Nc2ccccc2F)CC1,5.18%
20,Nc1cccc(C2CN(C(=O)CN3CCOCC3)CCO2)n1 (configuration not stated),36%
21,c1ccc(-n2ccnc2)c(CNCC2CNc3ccnn3C2)c1 (configuration not stated),55.1%
22,CC(NC(=O)Cn1cccn1)c1ccc2c(c1)OCCCO2 (configuration not stated),62.1%

row,SMILES,INHIBITION
1,O=C(NCc1ccco1)[C@@H]1CCO[C@@H]2CCN(c3ccncn3)C[C@H]21,10%
2,CCNC(=O)[C@@H]1C[C@H](NC(=O)Cc2ccsc2)CN1Cc1ccc(C)o1,24.6%
3,Cn1cccc1C(=O)N[C@@H]1CN(Cc2ccsc2)[C@@H]2COC[C@@H]21,-37.4%
4,Cc1ccc(NC2CCN(C(=O)c3ccnc(N(C)C)c3)CC2)nn1,-115%
5,CCCc1ccc(CN2CCC3(CCC(=O)N(C)CC3)CC2)o1,21.2%
6,CCn1cnnc1CNC(=O)c1cc(Cl)ccc1O,-35.1%
7,COCC1CC2(CCN(C(=O)c3cc(C)oc3C)CC2)CN1C(C)C (configuration not stated),6.8%
8,COCCC1(C(=O)O)CCCN(c2cc(C)c3ccccc3n2)C1 (configuration not stated),20.2%
9,COc1ccc(C[C@H]2CN(C(=O)c3ccn(C)n3)CC[C@H]2OC)cc1,-7.28%
10,Cc1cc(=O)n2ncnc2n1CC(O)c1ccccc1F (configuration not stated),33%
11,Cc1cc(N(C)C)nc(N2CCCC2c2ccccn2)n1 (configuration not stated),-30%
12,Cc1cc(C[C@@H]2CCC[C@H]2NCc2ccccc2C(F)(F)F)on1,70.5%
13,CC(=O)N1CCC2(CCCN(C(=O)c3ccccc3)C2)C1 (configuration not stated),22.2%
14,O=C(CN1CCC(C(=O)c2cc(F)ccc2F)CC1)NC1CC1,56.5%
15,Cn1ncc2c1CN(Cc1ccc(F)cc1)CC2COCC1CC1 (configuration not stated),8.67%
16,O=C(NCc1cc(=O)n2c(n1)CN(CC1CC1)CCC2)c1ccsc1,89.2%
17,Cc1sc(CN)nc1-c1ccc(Cl)cc1,5.11%
18,O=C(NCCC1=CCCCC1)NCc1nnc2n1CCC2,40.3%
19,N#Cc1ccc(C(=O)NS(=O)(=O)c2ccc(F)c(F)c2)cc1,58.3%
20,CCC(=O)Nc1cccc(OCC(=O)N(C)Cc2ccon2)c1,20.2%
21,Cc1nc2n(n1)CC(Nc1ccnc(-c3ccccc3)n1)CC2 (configuration not stated),-5.1%
22,CCc1c(C)sc2nc3n(CCN(C)C)nc(SC)n3c(=O)c12,30.5%

row,SMILES,INHIBITION
1,CC(=O)Nc1nc(C2CCN(C(C)=O)CC2)cs1,27.9%
2,CC(C)OCCOCc1cccc(NC(=O)NCc2ccccn2)c1,0.139%
3,O=C(c1ccc2c(c1)CCC2)N1CCC(c2n[nH]c(C3CC3)n2)CC1,-19.6%
4,Cc1cccc(C(=O)NC(C(=O)NCc2ccc(O)nc2)C(C)C)c1 (configuration not stated),28.7%
5,Fc1ccc(CN2CCCC2Cn2cncn2)c2ncccc12 (configuration not stated),79.2%
6,Cn1cncc1C(=O)N1CCCC(c2ccn[nH]2)C1 (configuration not stated),-35.9%
7,CCc1noc(CN2CCN(C(=O)c3ccccc3F)CC2)n1,43.3%
8,O=C(C[C@@H]1COC[C@H]2CN(Cc3ccc(F)cc3)C[C@@H]12)N1CCCC1,-21.1%
9,CC(C)CN1CCCn2nc(CNC(=O)CCN)cc2C1,16.6%
10,Cc1cc(C(=O)N2CCCC(n3cccn3)C2)c(C)n1C1CC1 (configuration not stated),5.7%
11,COC(=O)c1oc(CNC(C)(C)CO)cc1C,-3.35%
12,CCCc1n[nH]cc1C(=O)NCC1COc2cc(OC)ccc2C1 (configuration not stated),-3.83%
13,Cc1ccc(-c2n[nH]cc2CNCCn2cccn2)o1,77.6%
14,O=C(c1ccc2[nH]ccc2c1)N1Cc2nc(CN3CCCC3)oc2C1,31.4%
15,COC(=O)c1cnc(C(=O)N(c2ccc(OC)c(F)c2)C(C)C)cn1,-54.5%
16,CC(O)CN1CCC(CNCc2ccccc2C(F)(F)F)CC1 (configuration not stated),0.24%
17,Cc1cncc(C(=O)N2C[C@@H]3CN(S(C)(=O)=O)CCO[C@@H]3C2)c1,-7.24%
18,O=C(COc1ccccc1)N1C[C@@H](O)[C@H](N2CCCC2)C1,37%
19,Cc1ccc(C(=O)N2Cc3c(CN4CCCCC4)nn(C)c3C2)o1,28.4%
20,COC(=O)Cn1c(=O)[nH]c2cn(-c3ccccc3)c(=O)n21,-4.56%
21,O=C(c1ccncc1)N1CCCn2c(CN3CCCC3)nnc2C1,35.7%
22,COc1cccc([C@H]2CN(C(=O)c3cc(C)on3)C[C@@H]2N)c1,23.5%

row,SMILES,INHIBITION
1,Cn1c2ccccc2c2ncn(CCCN3CCOCC3)c(=O)c21,29.1%
2,CNc1ccc(C(=O)N(C)Cc2ccc3ccccc3n2)cn1,69.7%
3,COCCn1nc(C(=O)N2CCN(C)CC2C)ccc1=O (configuration not stated),58.7%
4,CCn1cc(-n2cc3nc(N4CCC(C)CC4)[nH]cc-3c2=O)cn1,-85.9%
5,O=C(C1CC1)N1CCCCCC1C1CCN(c2ncccn2)CC1 (configuration not stated),22.3%
6,CCOC(=O)C1(O)CCN(C(=O)Nc2ccc(CC)cc2)CC1,-62.8%
7,COC(C(=O)NC1CC1)c1ccccc1 (configuration not stated),-35.9%
8,COc1cccc(-c2nccnc2C2CCN(C(C)=O)CC2)c1,57.4%
9,Cc1ccc(C2(CN3CCN(Cc4cnc(C)n4C)CC3)CC2)cc1,12.8%
10,COCC(=O)N1CCC([C@@H]2C[C@H](C(F)(F)F)n3nc(C)cc3N2)CC1,-6.92%
11,CC1(C)CN(C(=O)c2cc(F)cc3[nH]cnc23)CCS1,10.2%
12,CSCC(C)(O)CNS(=O)(=O)c1cccc(Cl)c1 (configuration not stated),-33.5%
13,CCc1nc2ccccc2n1C(CC)C(=O)N(C)Cc1nc(C)c[nH]1 (configuration not stated),12.9%
14,Cc1noc(C)c1CN1CCCC2(CCN(C(=O)N3CCOCC3)C2)C1 (configuration not stated),26%
15,CN(C)S(=O)(=O)c1ccc(-c2nc(C#N)c(NC3CCCCC3)o2)o1,19.8%
16,CC(NC(=O)COc1ccccc1Cl)c1nnc2n1CCC2 (configuration not stated),-40.7%
17,O=S1(=O)NC(C2CCN(Cc3ccncc3)CC2)Nc2ccccc21 (configuration not stated),1.5%
18,O=C1C(NS(=O)(=O)c2ccc(F)cc2F)CCN1Cc1ccccc1 (configuration not stated),2.97%
19,CCc1nc(C2CCCN2C(=O)c2c[nH]c(C)n2)no1 (configuration not stated),26.1%
